Test results published in PubChem BioAssay (NCI).
Values joined by “and” are separate entries in the source; they are usually repeats but may differ in a detail not shown here. Equal values may be shown once. The panel holds about 79,000 compounds, 15% with a hit somewhere; the sample as a whole holds those more often. Active and inactive are the calls of the source. No stated cut-off is given here; in the data, active means growth inhibition above about 70%; inactive means the rest.

How the values were obtained:
[1] = NCI Yeast Anticancer Drug Screen. Data for the rad50 strain (AID 155);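 further: 0% = growth of vehicle-only cultures of the same strain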; settings: S. cerevisiae rad50 strain growth inhibition; at 50.0 µM; hits give high values
Method in brief: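 A DNA repair-deficient yeast mutant serves as the test organism; compound-induced growth inhibition is calculated against vehicle-treated cells.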

[2] = NCI Yeast Anticancer Drug Screen. Data for the mec2-1 strain (AID 157); settings: S. cerevisiae mec2-1 strain, hits give high values
Method in brief: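 Cells of the genetically defined mec2-1 yeast strain are incubated with test compound. Inhibition of growth is calculated against vehicle-treated controls.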

[3] = NCI Yeast Anticancer Drug Screen. Data for the sgs1 mgt1 strain (AID 161);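 further: 0% = growth of cultures given vehicle only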; settings: S. cerevisiae sgs1 mgt1 strain, hits give high values
Method in brief: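 Mutant yeast exposed to compound; growth scored against vehicle-only wells.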

[4] = NCI Yeast Anticancer Drug Screen. Data for the cln2 rad14 strain (AID 165);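 further: 0% = growth equal to vehicle treated cultures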; settings: S. cerevisiae cln2 rad14 strain, hits give high values
Method in brief: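 The screen exposed genetically defined yeast (cln2 rad14) to test compounds and scored growth inhibition relative to vehicle-treated controls.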

[5] = NCI Yeast Anticancer Drug Screen. Data for the bub3 strain (AID 167); settings: S. cerevisiae bub3 mutant strain, hits give high values
Method in brief: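 Inhibition values come from growth of compound-treated mutant yeast normalised to vehicle-treated controls.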

[6] = NCI Yeast Anticancer Drug Screen. Data for the mlh1 rad18 strain (AID 175); settings: S. cerevisiae mlh1 rad18 strain growth inhibition, hits give high values
Method in brief: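 Compound-treated yeast growth, normalised to vehicle controls. Strain bears defined DNA repair mutations.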

[7] = at 5.0 µM (retest, dose inferred, filed as 0.5)
[8] = at 50.0 µM (retest, dose inferred, filed as 5.0)

Measured: growth inhibition

O=[N+]([O-])c1ccc2c(c1)C(=Nc1ccccc1)c1cccc([N+](=O)[O-])c1-2
inactive: [1] 6.55% and -21.9% | [2]; at 50.0 µM 16.2% and -12.8% | [3]; at 50.0 µM 15.6% and -6.05% | [4]; at 50.0 µM -36.9% and -24.8% | [5]; at 50.0 µM 8.8% and 8.9% | [6]; at 50.0 µM 20.3% and -26.3%

O=C(O)C1CCCCC1
inactive: [1] -5.9% and -10.2% | [2]; at 50.0 µM -22.6% and -8.45% | [3]; at 50.0 µM -13.7% and 22.7% | [4]; at 50.0 µM 5.95% and -13.2% | [5]; at 50.0 µM 2.15% and 2.55% | [6]; at 50.0 µM 8.3% and 17.1%

CCCCCCC1OCC(COC)O1 (configuration not stated)
inactive: [1] 5.25% and 2.25% | [2]; at 50.0 µM -3.1% and -10.5% | [3]; at 50.0 µM -1.9% and -11.1% | [4]; at 50.0 µM -4.55% and 6% | [5]; at 50.0 µM 0.5% and -2.35% | [6]; at 50.0 µM -2.45% and -10.2%

[O-][n+]1cccc2cccc(O)c21
inactive: [2]; [7] -1% | [2]; [8] 16% | [3]; [7] 1% | [3]; [8] 48% | [4]; [7] -3% | [4]; [8] 2% | [5]; [7] 1% | [5]; [8] 20% | [6]; [7] -12% | [6]; [8] 49%

c1ccc(CSSCc2ccccc2)cc1
inactive: [1] 9.45% and -1.4% | [2]; at 50.0 µM -0.35% and -3.15% | [3]; at 50.0 µM 3% and 1.85% | [5]; at 50.0 µM 4.9% and -9.9% | [6]; at 50.0 µM 15.3% and -14.1%

O=C(CC(=O)c1ccc(Cl)cc1)Cc1ccc2ccccc2n1
inactive: [1] 8.9% and 43.4% | [3]; at 50.0 µM 37.2% and 33.5% | [4]; at 50.0 µM 45% and 39.2% | [5]; at 50.0 µM 52.3% and 51% | [6]; at 50.0 µM 45.3% and 10.2%

Cn1c(COC(=O)NC2CCCCC2)c(COC(=O)NC2CCCCC2)c2ccc3cc(Cl)c(Cl)cc3c21
active: [5]; at 50.0 µM 72.7%
inactive: [2]; [7] -5% | [2]; [8] 8% | [2]; at 50.0 µM 23.2% | [3]; [7] -3% | [3]; [8] 29% | [3]; at 50.0 µM 56.5% | [4]; [7] 15% | [4]; [8] 12% | [4]; at 50.0 µM 49.2% | [5]; [7] 15% | [5]; [8] 30% | [6]; [7] 9% | [6]; [8] 11% | [6]; at 50.0 µM 21.8%

CCCCCCCCCCCC[n+]1ccc2ccccc2c1
active: [2]; [7] 99% | [2]; [8] 100% | [2]; at 50.0 µM 99.7% | [3]; [7] 98% | [3]; [8] 99% | [3]; at 50.0 µM 99.2% | [4]; [7] 98% | [4]; [8] 100% | [4]; at 50.0 µM 98.1% | [5]; [7] 99% | [5]; [8] 99% | [5]; at 50.0 µM 99.5% | [6]; [7] 98% | [6]; [8] 100% | [6]; at 50.0 µM 99.5%

O=C1CC(=P(c2ccccc2)(c2ccccc2)c2ccccc2)C(=O)O1
inactive: [1] 24.1% and -0.65% | [2]; at 50.0 µM 24.5% and -1% | [3]; at 50.0 µM 13.2% and 0% | [4]; at 50.0 µM 14.7% and 9.8% | [5]; at 50.0 µM 10.8% and -4.15% | [6]; at 50.0 µM 12.2% and 5.5%

O=C1CCOC2=C1COC2=O
inactive: [1] -30.7% and 9.5% | [3]; at 50.0 µM -2.4% and -0.6% | [4]; at 50.0 µM -25.6% and 12.3% | [5]; at 50.0 µM -7.95% and 19.6% | [6]; at 50.0 µM -1.2% and 16.6%

O=C(CCCCCCCCC(=O)NCC1(c2ccccc2)CCN(Cc2ccccc2)CC1)NCC1(c2ccccc2)CCN(Cc2ccccc2)CC1
inactive: [1] -7.45% and 8.25% | [2]; at 50.0 µM -17.1% and 6.25% | [3]; at 50.0 µM -13.8% and -19.2% | [4]; at 50.0 µM -11.4% and 2.2% | [6]; at 50.0 µM -0.55% and 26.4%

CC1CC(=O)C2CC1C2(C)C (configuration not stated)
inactive: [1] 18% and 27.3% | [2]; at 50.0 µM -9.05% and 0.3% | [3]; at 50.0 µM -2.15% and 11.7% | [4]; at 50.0 µM -0.85% and 12.1% | [5]; at 50.0 µM 6% and 14.1% | [6]; at 50.0 µM -6.1% and 23.9%

CSCCC(N)C(=O)NCC(=O)O (configuration not stated)
inactive: [1] -13.8% and -37.5% | [2]; at 50.0 µM -22.9% and -23.1% | [3]; at 50.0 µM -10.8% and 1.4% | [4]; at 50.0 µM 2.9% and -35.9% | [6]; at 50.0 µM -11.4% and -8.65%

NC(C(=O)O)C(O)C(=O)O (configuration not stated)
inactive: [1] -14% and 2.7% | [2]; at 50.0 µM 5.85% and 8.65% | [3]; at 50.0 µM 2.85% and -6.75% | [5]; at 50.0 µM -5.75% and 4.05% | [6]; at 50.0 µM 0.55% and -7.3%

Cc1cc(C(=O)O)c(CN2C(=O)c3ccccc3C2=O)c(=O)n1C
inactive: [2]; at 50.0 µM 20.4% and -14.3% | [3]; at 50.0 µM 2.45% and -7.1% | [4]; at 50.0 µM -6.3% and 6.85% | [5]; at 50.0 µM 12.1% and -19.1% | [6]; at 50.0 µM -18.9% and 9.45%

CC(O)c1nc2c([nH]1)c(=O)n(C)c(=O)n2C (configuration not stated)
inactive: [2]; at 50.0 µM -6.2% and -8.9% | [3]; at 50.0 µM -5.6% and -2% | [4]; at 50.0 µM -30.3% and -16.9% | [5]; at 50.0 µM 5.7% and -13.9% | [6]; at 50.0 µM 9.15% and -23.2%

Nc1cc2ccc(S(=O)(=O)O)cc2cc1S(=O)(=O)O
inactive: [1] 44.5% and 10.7% | [2]; at 50.0 µM 14.8% and 10.9% | [3]; at 50.0 µM 17.6% and -1.75% | [4]; at 50.0 µM -12.3% and -14.9% | [5]; at 50.0 µM 8.8% and 11.2% | [6]; at 50.0 µM 29.5% and 35.3%

O=C(O)C1CCCC2C(O)CCC(=O)C12 (configuration not stated)
inactive: [1] -23.5% and -14.2% | [2]; at 50.0 µM -16.3% and -6.8% | [3]; at 50.0 µM -12.7% and -5.6% | [4]; at 50.0 µM -5.45% and 4.25% | [5]; at 50.0 µM -12.9% and -5.9% | [6]; at 50.0 µM -29.4% and -32%

N#CC1OC1c1cccc[n+]1[O-] (configuration not stated)
inactive: [2]; at 50.0 µM -7.8% and -3.3% | [3]; at 50.0 µM 0.85% and -8.7% | [4]; at 50.0 µM -45.9% and -29.5% | [5]; at 50.0 µM -11.7% and -13.9% | [6]; at 50.0 µM -3.15% and 8.5%

O=C(O)c1cc2c(s1)C(=O)c1sccc1C2=O
inactive: [2]; [7] 33% | [2]; [8] 69% | [2]; at 50.0 µM 57.6% | [3]; [7] 39% | [3]; [8] 66% | [4]; [7] 12% | [4]; [8] 30% | [4]; at 50.0 µM 54.9% | [5]; [7] 36% | [6]; [7] 39%
active: [3]; at 50.0 µM 72% | [5]; [8] 79% | [5]; at 50.0 µM 71.2% | [6]; [8] 79% | [6]; at 50.0 µM 92.8%

CC(=O)OC(COC(=O)c1ccccc1)C(OC(C)=O)C(OC(C)=O)C(COC(=O)c1ccccc1)OC(C)=O (configuration not stated)
inactive: [2]; at 50.0 µM -7.8% and 2.5% | [3]; at 50.0 µM -7.65% and -9.85% | [4]; at 50.0 µM -18.9% and -21.4% | [5]; at 50.0 µM -3.3% and -2.7% | [6]; at 50.0 µM 5.45% and 17%

O=C1CCCCC1C(O)c1ccc([N+](=O)[O-])cc1 (configuration not stated)
inactive: [1] 0.05% and -2.7% | [2]; at 50.0 µM 16.1% and -5.9% | [3]; at 50.0 µM 10.7% and -2.35% | [5]; at 50.0 µM 5.3% and -5.1% | [6]; at 50.0 µM 16.1% and -6.85%
